Measured values reported in PubChem BioAssay (NCI).
The panel holds about 83,000 compounds, 20% with a hit somewhere; the sample as a whole holds those more often.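 Interpretation: 100, growth as untreated; towards 0, rising growth inhibition; 0, no net growth; 0 to -100, cell death. Compounds scoring below 10 were considered active.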 Calls of active or inactive are those of the source.

Tests used:
Experiment in all cases: NCI-60 one-dose screen, 48 h (100 = growth as untreated, 0 = no growth, -100 = all killed)
Details in all cases: 10 µM unless noted
SK-MEL-2 melanoma = test system: SK-MEL-2 melanoma
EKVX NSCLC = test system: EKVX NSCLC
SN12C renal = test system: SN12C renal
UO-31 renal = test system: UO-31 renal
TK-10 renal = test system: TK-10 renal
ACHN renal = test system: ACHN renal
CAKI-1 renal = test system: CAKI-1 renal
CCRF-CEM leukemia = test system: CCRF-CEM leukemia
MOLT-4 leukemia = test system: MOLT-4 leukemia
SR leukemia = test system: SR leukemia
RPMI-8226 leukemia = test system: RPMI-8226 leukemia
OVCAR-8 ovarian = test system: OVCAR-8 ovarian
OVCAR-5 ovarian = test system: OVCAR-5 ovarian
OVCAR-4 ovarian = test system: OVCAR-4 ovarian
SK-OV-3 ovarian = test system: SK-OV-3 ovarian
IGROV1 ovarian = test system: IGROV1 ovarian
OVCAR-3 ovarian = test system: OVCAR-3 ovarian
HS 578T breast = test system: HS 578T breast
NCI/ADR-RES ovarian = test system: NCI/ADR-RES ovarian

Measured: growth

O=C(Nc1nc(-c2ccc(Br)cc2)cs1)c1cc(-c2ccc(Br)cc2)nc2ccc(Cl)cc12
inactive: SK-MEL-2 melanoma 93.9% | EKVX NSCLC 77.8% | SN12C renal 85.1% | UO-31 renal 64.2% | TK-10 renal 115% | ACHN renal 85% | CAKI-1 renal 79.3% | CCRF-CEM leukemia 77.8% | MOLT-4 leukemia 80.6% | SR leukemia 70.4% | RPMI-8226 leukemia 85% | OVCAR-8 ovarian 88.1% | OVCAR-5 ovarian 104% | OVCAR-4 ovarian 82.5% | SK-OV-3 ovarian 78.2% | IGROV1 ovarian 60.5% | OVCAR-3 ovarian 86.9% | HS 578T breast 95.2% | NCI/ADR-RES ovarian 89.7%

Clc1nc(Nc2ccccc2)nc(Nc2ccccc2)n1
inactive: SK-MEL-2 melanoma 106% | EKVX NSCLC 106% | SN12C renal 95.9% | TK-10 renal 122% | ACHN renal 98.9% | CAKI-1 renal 86.5% | CCRF-CEM leukemia 91.7% | MOLT-4 leukemia 86.3% | SR leukemia 45.8% | RPMI-8226 leukemia 82.8% | OVCAR-8 ovarian 112% | OVCAR-5 ovarian 101% | OVCAR-4 ovarian 86.1% | SK-OV-3 ovarian 96.5% | IGROV1 ovarian 91.9% | OVCAR-3 ovarian 103% | HS 578T breast 121% | NCI/ADR-RES ovarian 94.6%
active: UO-31 renal -80.6%

CCOC(=O)Oc1c(OC)cc(C(=O)O[C@@H]2C[C@@H]3CN4CCc5c([nH]c6cc(OC)ccc56)[C@H]4C[C@@H]3[C@H](C(=O)OC)[C@H]2OC)cc1OC
inactive: SK-MEL-2 melanoma 105% | EKVX NSCLC 64.6% | SN12C renal 60% | UO-31 renal 80.2% | TK-10 renal 99.7% | ACHN renal 66.5% | CAKI-1 renal 65.5% | OVCAR-8 ovarian 75.9% | OVCAR-5 ovarian 90.5% | OVCAR-4 ovarian 94.7% | SK-OV-3 ovarian 91.9% | IGROV1 ovarian 82.3% | OVCAR-3 ovarian 38.5% | HS 578T breast 72.1% | NCI/ADR-RES ovarian 56.5%
active: CCRF-CEM leukemia -10.8% | MOLT-4 leukemia 7.97% | SR leukemia -2.39% | RPMI-8226 leukemia -5.39%

C=C(C)[C@@H]1CC[C@]2(C=O)CC[C@]3(C)[C@H](CC[C@@H]4[C@@]5(C)CCCNC(C)(C)[C@@H]5CC[C@]43C)[C@@H]12
inactive: SK-MEL-2 melanoma 89.5% | EKVX NSCLC 96.6% | SN12C renal 74.1% | UO-31 renal 69% | TK-10 renal 88.2% | ACHN renal 88.1% | CAKI-1 renal 89.4% | CCRF-CEM leukemia 59.7% | MOLT-4 leukemia 49.1% | RPMI-8226 leukemia 12.3% | OVCAR-8 ovarian 90.9% | OVCAR-5 ovarian 93.3% | OVCAR-4 ovarian 82.3% | SK-OV-3 ovarian 106% | IGROV1 ovarian 50.8% | OVCAR-3 ovarian 77.5% | HS 578T breast 89.1% | NCI/ADR-RES ovarian 85.3%
active: SR leukemia -31.4%

CCOc1ccc(/C=N/Nc2cc(C)nc3ccc(Cl)cc23)cc1
inactive: SK-MEL-2 melanoma 91% | EKVX NSCLC 81.7% | UO-31 renal 47.6% | TK-10 renal 121% | ACHN renal 51.2% | CAKI-1 renal 78.2% | OVCAR-8 ovarian 45.2% | OVCAR-5 ovarian 79.2% | OVCAR-4 ovarian 56.8% | SK-OV-3 ovarian 84.1% | IGROV1 ovarian 45.4% | HS 578T breast 92.3% | NCI/ADR-RES ovarian 45.9%
active: SN12C renal -26% | CCRF-CEM leukemia 0.25% | MOLT-4 leukemia -30.5% | SR leukemia -9.13% | RPMI-8226 leukemia -1.34% | OVCAR-3 ovarian -16.3%

CCOc1cc(CNc2ccc(N3CCOCC3)c(C(=O)O)c2)ccc1OC
inactive: SK-MEL-2 melanoma 98.7% | EKVX NSCLC 96.9% | SN12C renal 94.2% | UO-31 renal 98.1% | TK-10 renal 94.7% | ACHN renal 108% | CAKI-1 renal 102% | CCRF-CEM leukemia 106% | MOLT-4 leukemia 104% | SR leukemia 94.2% | RPMI-8226 leukemia 100% | OVCAR-8 ovarian 95.2% | OVCAR-5 ovarian 102% | OVCAR-4 ovarian 102% | SK-OV-3 ovarian 120% | IGROV1 ovarian 103% | OVCAR-3 ovarian 105% | HS 578T breast 95.6% | NCI/ADR-RES ovarian 102%

COc1cc(C2CC(c3cccc(Nc4ccncc4)c3)=NN2c2ccc(Cl)cc2)cc(OC)c1OC (configuration not stated)
inactive: SK-MEL-2 melanoma 55.8% | EKVX NSCLC 65.2% | SN12C renal 54.7% | UO-31 renal 42.4% | TK-10 renal 68.4% | CAKI-1 renal 19.2% | OVCAR-5 ovarian 72.1% | SK-OV-3 ovarian 64.5% | HS 578T breast 27.8% | NCI/ADR-RES ovarian 42.7%
active: ACHN renal -62.1% | CCRF-CEM leukemia -9.68% | MOLT-4 leukemia -17.3% | SR leukemia 2.48% | RPMI-8226 leukemia -18.7% | OVCAR-8 ovarian -26.5% | OVCAR-4 ovarian 6.52% | IGROV1 ovarian 4.16% | OVCAR-3 ovarian -25.3%

Clc1ccc(N2N=C(c3cccc(Nc4ccncc4)c3)CC2c2ccc3c(c2)OCO3)cc1 (configuration not stated)
active: CCRF-CEM leukemia 5.74% | MOLT-4 leukemia 2.58% | SR leukemia 6.11%
inactive: SK-MEL-2 melanoma 94.4% | EKVX NSCLC 74.8% | SN12C renal 62.6% | UO-31 renal 41.9% | TK-10 renal 83.5% | ACHN renal 41.6% | CAKI-1 renal 10% | RPMI-8226 leukemia 44.1% | OVCAR-8 ovarian 26.7% | OVCAR-5 ovarian 73.9% | OVCAR-4 ovarian 44.7% | SK-OV-3 ovarian 54.8% | IGROV1 ovarian 20.7% | OVCAR-3 ovarian 23.5% | HS 578T breast 68.9% | NCI/ADR-RES ovarian 31.2%
